# From PubChem BioAssay (NCATS)
# Results filed as inconclusive are left out. Activity calls are given as the source filed them. Unless noted, calls follow the shape of the dose curve; as a rule, active = well fitted curve in the direction sought with a large enough effect; inconclusive = small, poorly fitted or top-dose-only effect, or another doubt; inactive = no such curve, though single readings can be large; an effect the other way counts as inactive or inconclusive.
# Key:
# [1] = biological target: Glucagon-like peptide 1 receptor (Homo sapiens) (UniProt P43220); experiment: qHTS of GLP-1 Receptor Agonists: LOPAC Validation (AID 624148); conditions: GLP-1R agonist cell assay; series mostly up to 46.1 µM;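 also: 0% is about no effect; higher luminescence signal means agonism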
# Chain of Glucagon-like peptide 1 receptor (Homo sapiens) (P43220 whole entry, looked up): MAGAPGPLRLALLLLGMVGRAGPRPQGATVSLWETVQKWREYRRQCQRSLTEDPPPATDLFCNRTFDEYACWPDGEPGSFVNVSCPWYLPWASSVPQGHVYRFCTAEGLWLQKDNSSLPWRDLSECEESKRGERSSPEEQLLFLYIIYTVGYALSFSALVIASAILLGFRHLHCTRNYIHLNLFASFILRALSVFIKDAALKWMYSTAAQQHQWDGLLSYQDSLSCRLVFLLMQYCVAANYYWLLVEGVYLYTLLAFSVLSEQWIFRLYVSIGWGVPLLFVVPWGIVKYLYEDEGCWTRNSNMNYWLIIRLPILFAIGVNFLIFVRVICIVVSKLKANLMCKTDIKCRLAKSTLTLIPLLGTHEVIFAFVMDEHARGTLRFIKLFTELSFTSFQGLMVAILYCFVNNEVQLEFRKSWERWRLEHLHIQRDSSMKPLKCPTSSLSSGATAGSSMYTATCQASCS
# Procedure, shortened: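 HEK293 cells stably co-expressing a cAMP-responsive luciferase reporter and a hypersensitive GLP-1R were plated 12 h at 37 °C and exposed to compounds for 4-6 hr at 37 °C, 5% CO2. Luminescence was read 12 min after adding detection reagent.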
# [2] = qHTS of Nrf2 Activators: LOPAC Validation (AID 624149); conditions: Nrf2/ARE reporter cell assay; series mostly up to 46.1 µM; also: 0% is about no effect
# Procedure, shortened: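 AREc32 cells carrying an ARE-driven firefly luciferase were grown overnight in OPTI-MEM with 5% FBS, then exposed to compounds for 24 hr at 37 deg C. Luciferase signal was read after 30 min with Steady-Glo at RT.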
# [3] = HTS Assay for Allosteric Antagonists of the Human D2 Dopamine Receptor: Hit Validation in HTRF (AID 624455); conditions: Cells stably expressing D1 dopamine receptor, inhibition mode; series mostly up to 46.1 µM;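 also: stable D1 dopamine receptor cell line scored for blocking the D1 response; % is scaled to controls: 0 for no effect and ±100 for the full control effect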
# Procedure, shortened: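 Hits were examined in an HTRF assay using cells stably expressing the D1 dopamine receptor, scoring inhibition of the D1-mediated response. The preceding primary screen tracked calcium flux after an EC80 dopamine addition in force-coupled, inducible Hek293 Trex D2 cells.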
# [4] = qHTS assay for small molecule activators of the p53 signaling pathway (AID 651743; active = well fitted activation curve with a large enough effect in the signal ratio, not every such curve was filed as active; the % refers to the signal ratio; also: % of control where 0% means no effect); conditions: HCT-116 p53RE-bla, beta-lactamase FRET ratio, 16 h; stronger effect = higher value
# Procedure, shortened: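 p53RE-bla HCT-116 cells with a stably integrated beta-lactamase reporter under p53 response elements were plated, rested 5 hours at 37 C/5% CO2, then exposed to compounds in DMSO for 16 hours at 37 C. LiveBLAzer B/G FRET substrate was read after 2 hours at room temperature.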
# [5] = qHTS assay for environmental chemicals that activate the Aryl hydrocarbon Receptor (AhR) signaling pathway (AID 651777); conditions: 1A2-DRE human hepatoma cells, luciferase, 24 h; stronger effect = higher value; also: % of control where 0% means no effect; nearly all actives have a fitted effect of over 15% in size
# Procedure, shortened: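 Concentration–response screening used 1,200 1A2-DRE cells per well, 24 hr compound exposure (37 C, 5% CO2), and One-Glo luminescence as the AhR-driven CYP1A2 reporter signal.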
# [6] = biological target: Peroxisome proliferator-activated receptor alpha (Homo sapiens) (UniProt Q07869); experiment: qHTS assay for small molecule agonists of the peroxisome proliferator-activated receptor alpha (PPARalpha) signaling pathway (AID 651778); conditions: PathHunter PPARalpha complementation, chemiluminescence, 6 h; max response: stronger effect = higher value; also: potency is read from the fitted curve at half-maximal effect; as to max response: % of control where 0% means no effect
# Chain of Peroxisome proliferator-activated receptor alpha (Homo sapiens) (Q07869 whole entry, looked up): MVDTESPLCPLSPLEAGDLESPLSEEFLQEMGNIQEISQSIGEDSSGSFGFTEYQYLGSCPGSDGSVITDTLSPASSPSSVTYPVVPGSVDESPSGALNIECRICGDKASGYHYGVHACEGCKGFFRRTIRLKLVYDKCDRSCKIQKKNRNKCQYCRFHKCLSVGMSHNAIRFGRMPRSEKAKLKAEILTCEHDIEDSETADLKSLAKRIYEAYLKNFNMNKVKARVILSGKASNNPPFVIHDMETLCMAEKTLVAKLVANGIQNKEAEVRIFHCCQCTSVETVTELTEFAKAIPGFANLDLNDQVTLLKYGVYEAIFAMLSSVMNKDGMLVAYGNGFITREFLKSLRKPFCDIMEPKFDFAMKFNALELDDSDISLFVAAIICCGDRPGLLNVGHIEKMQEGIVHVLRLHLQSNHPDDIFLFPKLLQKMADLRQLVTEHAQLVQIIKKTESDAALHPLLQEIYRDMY
# Procedure, shortened: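 Cells plated at 2,000/well and held overnight at 37 C, 5% CO2, then compound added by pin tool for 6 hr; after PathHunter detection reagent and 60 min at room temperature, chemiluminescence from enzyme complementation was read.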
# [7] = Cytotoxicity counterscreen for NFkB agonists and antagonists (AID 624476); conditions: NFkB reporter cell line viability counterscreen;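 also: potency is read from the fitted curve at half-maximal effect; cells exposed to compound for 48 hours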
# [8] = qHTS Assay for Identification of Small Molecule Agonists for NFkB Signaling Pathway. (AID 624478); conditions: NFkB pathway reporter cell assay, agonist mode, cells co-stimulated with 10 pM TNF alpha; series mostly up to 46.1 µM; also: 0% is about no effect
# Procedure, shortened: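 NFkB-bla ME-180 cells (beta-lactamase reporter under NFkB response element) were plated overnight, treated with compound plus TNF alpha at 10 pM final (its EC50) for 5 hrs at 37 C, then loaded with LiveBLAzer substrate for 2 hrs.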
# [9] = qHTS Assay for Identification of Small Molecule Antagonists for NFkB Signaling Pathway. (AID 624479; calls by dose curve; also: potency is read from the fitted curve at half-maximal effect); conditions: NFkB pathway reporter cell assay, antagonist mode; series mostly up to 38.3 µM
# [10] = Cell Proliferation Assay against the TMD8 Cell Line (AID 651645); conditions: TMD8 DLBCL cell line proliferation/viability; at 46.1 µM (top of the series);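 also: cells exposed to compound for 48 h before reading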
# Procedure, shortened: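 500 TMD8 cells/well, RPMI + Glutamax, no phenol red, 5% FBS; cpd added immediately; 48 h, 37C, 5% CO2; CellTiter-Glo, luminescence. Controls: DMSO = 100%, bortezomib 9.2 uM final = 0%.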
# [11] = Cell Proliferation Assay against the HBL1 Cell Line (AID 651646); conditions: HBL1 DLBCL cells; at 46.1 µM (top of the series);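 also: cells exposed to compound for 48 h before reading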
# Procedure, shortened: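 500 log-phase HBL1 cells per well in phenol red-free RPMI with 5% FBS were treated with compounds for 48 h at 37 °C, 5% CO2. Viability was read by CellTiter-Glo luminescence, normalized to DMSO (100%) and 9.2 uM bortezomib final (0%).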
# [12] = Cell Proliferation Assay against the TMD8 Cell Line (Caspase readout at 8 hrs) (AID 651713); conditions: TMD8 lymphoma cells, caspase activation luminescence; series mostly up to 46.1 µM; also: potency is read from the fitted curve at half-maximal effect;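 as to caspase activation: 0% = DMSO and 100% = 9.2 µM bortezomib caspase signal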
# Procedure, shortened: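 TMD8 cells (500/well) in phenol red-free RPMI with 5% FBS were treated with compounds for 8 h at 37C, 5% CO2. Caspase-Glo 3/7 luminescence was read after 15 min at room temperature and normalised to DMSO (0%) and 9.2 uM bortezomib (100%).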
# [13] = biological target: Tyrosine-protein kinase Yes (Homo sapiens) (UniProt P07947); experiment: qHTS for small molecule inhibitors of Yes1 kinase: Primary Screen (AID 686947); conditions: Yes1 kinase biochemical qHTS inhibition; series mostly up to 76.9 µM; also: nearly all actives have a fitted effect of over 60% in size; also: potency is read from the fitted curve at half-maximal effect
# Chain of Tyrosine-protein kinase Yes (Homo sapiens) (P07947 whole entry, looked up): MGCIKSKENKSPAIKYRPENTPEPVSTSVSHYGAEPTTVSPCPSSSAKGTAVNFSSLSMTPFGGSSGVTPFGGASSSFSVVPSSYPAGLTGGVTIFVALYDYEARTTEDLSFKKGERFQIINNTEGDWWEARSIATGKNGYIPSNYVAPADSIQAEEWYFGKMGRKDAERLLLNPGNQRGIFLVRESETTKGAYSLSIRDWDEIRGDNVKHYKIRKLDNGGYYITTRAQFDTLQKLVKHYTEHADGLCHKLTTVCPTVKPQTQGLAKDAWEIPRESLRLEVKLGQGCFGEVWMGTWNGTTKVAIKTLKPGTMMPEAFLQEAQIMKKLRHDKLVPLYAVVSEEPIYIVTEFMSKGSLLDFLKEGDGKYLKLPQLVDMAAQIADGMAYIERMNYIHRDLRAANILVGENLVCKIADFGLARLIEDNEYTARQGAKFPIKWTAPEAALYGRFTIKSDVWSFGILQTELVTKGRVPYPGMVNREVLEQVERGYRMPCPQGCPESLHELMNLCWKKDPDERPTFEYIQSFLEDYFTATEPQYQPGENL
# Procedure, shortened: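 ADP-Glo luminescence readout; final 4 nM Yes1, 0.1 mM ATP, 0.3 mg/mL poly(E4Y), Tris pH 7.5, MgCl2, DTT, Brij-35. 20 min compound preincubation, 60 min reaction at RT. Normalized to DMSO wells with and without enzyme.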
# [14] = qHTS for small molecule inhibitors of Yes1 kinase: Counter Assay (AID 686950); conditions: series mostly up to 76.9 µM;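 also: no kinase present so only ADP-Glo detection of a fixed ADP amount is tested; luminescence from ADP-Glo reporting ADP in a fixed ATP and ADP mixture; 0% = DMSO wells with ATP plus ADP and -100% = ATP-only wells without ADP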
# Procedure, shortened: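 Enzyme-free ADP-Glo interference check: compounds were preincubated 20 min in buffer, then an ATP/ADP mix (0.08 mM ATP, 0.02 mM ADP final) was added for 60 min at room temperature before two-step ADP-Glo luminescence detection.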
# [15] = qHTS assay for small molecule activators of the nuclear factor-kappa B (NF-kB) signaling pathway (AID 651749; active = well fitted activation curve with a large enough effect in the signal ratio; the % refers to the signal ratio; also: % of control where 0% means no effect); conditions: NF-kB-bla ME-180 cells, beta-lactamase FRET ratio, 16 h; stronger effect = higher value
# Procedure, shortened: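 ME-180 cells stably carrying a beta-lactamase reporter under an NF-kB response element were exposed to compound or DMSO vehicle for 16 hr at 37C, 5% CO2. Pathway activation was read by FRET, since reporter expression disrupts FRET.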
# [16] = Cell Proliferation Assay against the TMD8 Cell Line (Caspase readout at 16 hrs) (AID 651712); conditions: TMD8 lymphoma cells, caspase activation luminescence; also: potency is read from the fitted curve at half-maximal effect
# Procedure, shortened: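 TMD8 cells (500/well) in phenol-red-free RPMI with glutamine, 5% FBS, were exposed to compounds for 16 h at 37 °C. Caspase 3/7 activation was read by Caspase-Glo luminescence; percent activity normalised to DMSO (0%) and 9.2 uM bortezomib final (100%).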
# [17] = qHTS assay for small molecule agonists of the antioxidant response element (ARE) signaling pathway (AID 651741; active = well fitted activation curve with a large enough effect in the signal ratio; the % refers to the signal ratio; also: potency is read from the fitted curve at half-maximal effect); conditions: HepG2 ARE-bla reporter, beta-lactamase FRET ratio, 16 h
# Procedure, shortened: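 ARE-bla HepG2 cells (beta-lactamase reporter under ARE control) were plated at 2,000 cells/well, preincubated 5 h at 37 C/5% CO2, then treated with DMSO-dissolved compounds for 16 h at 37 C; LiveBLAzer B/G FRET substrate added, fluorescence read after 2 h at room temperature.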
# [18] = biological target: Tumor necrosis factor (Homo sapiens) (UniProt P01375); experiment: qHTS assay to identify small molecules that stimulate Tumor Necrosis Factor-alpha (TNF-alpha) secretion (AID 651757; active = well fitted curve in the direction sought with a large enough effect in the signal ratio; the % refers to the signal ratio; also: 0% is about no effect); conditions: Human cells, HTRF 665/615 ratio; series mostly up to 92.2 µM
# Chain of Tumor necrosis factor (Homo sapiens) (P01375 whole entry, looked up): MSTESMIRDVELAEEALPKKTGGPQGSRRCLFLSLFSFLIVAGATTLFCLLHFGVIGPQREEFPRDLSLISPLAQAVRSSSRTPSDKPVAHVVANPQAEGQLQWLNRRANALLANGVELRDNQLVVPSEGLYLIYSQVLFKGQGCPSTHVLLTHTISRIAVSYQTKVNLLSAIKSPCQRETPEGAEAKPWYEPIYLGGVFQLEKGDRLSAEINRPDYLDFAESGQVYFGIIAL
# Procedure, shortened: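 THP-1 cells were exposed to compounds for 17 hrs at 37 C, after which secreted TNF-alpha was measured by homogeneous HTRF (TR-FRET) using cryptate- and XL665-labeled anti-TNF-alpha antibodies, read after 3 hr at room temperature.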
# [19] = qHTS assay to identify small molecules that stimulate interleukin-8 (IL-8) secretion (AID 651758; active = well fitted activation curve with a large enough effect in the signal ratio; the % refers to the signal ratio; also: 0% is about no effect); conditions: HTRF ratio (665/615); series mostly up to 92.2 µM
# Procedure, shortened: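 THP-1, 2000 cells/well; cpd 16 h, 37 C; add cryptate + XL665 anti-IL-8 Abs; RT 1-3 h; TR-FRET read.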
# [20] = biological target: Nuclear receptor ROR-gamma (Homo sapiens) (UniProt P51449); experiment: qHTS assay for small molecule antagonists of the retinoid-related orphan receptor gamma (ROR-gamma) signaling pathway (AID 651802); conditions: ROR-gamma antagonist cell reporter assay; series mostly up to 92.2 µM; also: % is scaled to controls: 0 for no effect and ±100 for the full control effect; nearly all actives have a fitted effect of over 60% in size
# Chain of Nuclear receptor ROR-gamma (Homo sapiens) (P51449 whole entry, looked up): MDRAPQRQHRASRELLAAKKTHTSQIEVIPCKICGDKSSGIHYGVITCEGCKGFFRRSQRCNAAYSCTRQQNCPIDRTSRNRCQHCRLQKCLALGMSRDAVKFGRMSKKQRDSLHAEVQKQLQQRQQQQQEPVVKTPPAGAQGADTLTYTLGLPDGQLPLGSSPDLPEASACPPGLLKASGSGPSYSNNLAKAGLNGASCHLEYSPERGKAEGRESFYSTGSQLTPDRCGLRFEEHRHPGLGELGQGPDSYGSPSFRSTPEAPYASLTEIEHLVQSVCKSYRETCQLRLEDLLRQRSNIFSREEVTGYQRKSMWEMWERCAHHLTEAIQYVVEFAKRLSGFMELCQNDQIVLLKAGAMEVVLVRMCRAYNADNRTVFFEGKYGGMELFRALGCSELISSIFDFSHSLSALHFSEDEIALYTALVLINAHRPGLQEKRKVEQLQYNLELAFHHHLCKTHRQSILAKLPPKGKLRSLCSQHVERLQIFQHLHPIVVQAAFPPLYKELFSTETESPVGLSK
# Procedure, shortened: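 CHO cells carrying TET-inducible ROR-gamma and an ROR response element–luciferase reporter were exposed to compound, then induced with doxycycline. After 16hr at 37C, luminescence was read; lower signal indicates antagonism.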
smiles,measurement,setting,value
O=c1[nH]c(=O)n([C@H]2C[C@@H](O)[C@@H](CO)O2)cc1C=CBr,outcome,[1],inactive
same,outcome,[2],inactive
same,outcome,[3],inactive
CC(C=CC1=C(C)CCCC1(C)C)=CC=CC(C)=CC(=O)Nc1ccc(O)cc1,activation,[4],0.252% (inactive)
same,activation,[5],-5.07% (inactive)
same,Potency,[6],8.91 µM (active)
COc1ccc2cc([S+]([O-])Cc3ncc(C)c(OC)c3C)nc2c1,outcome,[1],inactive
same,outcome,[2],inactive
same,outcome,[3],inactive
COc1cc2c(cc1OC)[C@@H]1C(=O)c3ccc4c(c3O[C@@H]1CO2)C=CC(C)(C)O4,Potency,[7],26.4 µM (active)
same,outcome,[8],inactive
same,Potency,[9],inactive
same,viability (% of control),[10],2.43%
same,"viability, percent of control",[11],18.7%
same,Potency,[12],inactive
same,Potency,[13],inactive
same,outcome,[14],inactive
OC[C@@H](O)[C@@H](O)[C@H](O)[C@@H](O)CO,activation,[4],-2.74% (inactive)
same,activation,[15],-0.0055% (inactive)
same,activation,[5],0.287% (inactive)
same,max response,[6],-1.39% (inactive)
C=CCNC1=C2C[C@@H](C)C[C@H](OC)[C@@H](O)[C@@H](C)C=C(C)[C@H](OC(N)=O)[C@@H](OC)C=CC=C(C)C(=O)NC(=CC1=O)C2=O,Potency,[13],inactive
same,outcome,[14],inactive
N#Cc1c(NC(=O)c2cccc3ccccc23)sc2c1CCCC2,Potency,[13],inactive
same,outcome,[14],inactive
COc1cc(C)c(Sc2cnc(NC(=O)c3ccc(CNC(C)C(C)(C)C)cc3)s2)cc1C(=O)N1CCN(C(C)=O)CC1 (stereo not drawn),outcome,[8],inactive
same,Potency,[9],26.6 µM (active)
same,viability (% of control),[10],18.7%
same,"viability, percent of control",[11],12.9%
same,Potency,[13],54.7 nM (active)
same,outcome,[14],inactive
CN[C@H](CC(C)C)C(=O)N[C@H]1C(=O)N[C@@H](CC(N)=O)C(=O)N[C@@H]2C(=O)N[C@H]3C(=O)N[C@H](C(=O)N[C@H](C(=O)O)c4cc(O)cc(O)c4-c4cc3ccc4O)[C@H](O)c3ccc(c(Cl)c3)Oc3cc2cc(c3O[C@@H]2O[C@H](CO)[C@@H](O)[C@H](O)[C@@H]2O[C@H]2C[C@](C)(N)[C@H](O)[C@H](C)O2)Oc2ccc(cc2Cl)[C@H]1O,outcome,[1],inactive
same,outcome,[2],inactive
same,outcome,[3],inactive
Cn1c(Nc2ccc(C(F)(F)F)cc2)nc2cc(Oc3ccnc(-c4ncc(C(F)(F)F)[nH]4)c3)ccc21,Potency,[7],20.9 µM (active)
same,outcome,[8],inactive
same,Potency,[9],1.33 µM (active)
same,viability (% of control),[10],15.6%
same,"viability, percent of control",[11],33%
same,Potency,[16],16.6 µM (active)
same,Potency,[12],inactive
same,outcome,[14],inactive
O=C1c2cccc(O)c2C(=O)c2c(O)cc(CO)cc21,activation,[4],6.22% (inactive)
same,activation,[5],2.38% (inactive)
same,max response,[6],-2.01% (inactive)
C[C@]12CC[C@@H]3c4ccc(O)cc4CC[C@H]3[C@H]1CC[C@H]2O,activation,[4],13.4% (inactive)
same,activation,[5],2.62% (inactive)
same,max response,[6],-1.17% (inactive)
N#Cc1cc(NC(=O)Nc2nnc(-c3ccncc3)s2)ccc1-c1cn[nH]c1,outcome,[14],inactive
Cc1cc(O)c2c(c1)C(=O)c1cccc(O)c1C2=O,Potency,[17],26.6 µM (active)
same,activation,[4],-1.77% (inactive)
same,activation,[15],-0.078% (inactive)
same,outcome,[18],inactive
same,outcome,[19],inactive
same,activation,[5],0.266% (inactive)
same,max response,[6],-1.41% (inactive)
same,outcome,[20],inactive
N#Cc1ccc(COC[C@H]2O[C@@H](n3c(NCc4ccc(Cl)c(Cl)c4)nc4c(N)ncnc43)[C@@H](O)[C@@H]2O)cc1,outcome,[8],inactive
same,viability (% of control),[10],1.09%
same,"viability, percent of control",[11],17.4%
same,Potency,[12],29.6 µM (active)
same,Potency,[13],487 nM (active)
same,outcome,[14],inactive
